Measurements taken from ChEMBL document CHEMBL3988442, “University of Dundee, Small-Polar-MMV Screening Library” (2021).
Among all 53,000 compounds or so, about 900 (1.7%) showed an effect of 50% or more. Shown is part of a subset that was picked to be rich in strong results.

Tested on: Mycobacterium tuberculosis
Assay: Cornell - Phenotypic assay to identify agents that inhibit growth of Mycobacterium tuberculosis
Assay type: functional
Parameters: scale not given: direction of the effect not stated beside the values
Details: 10 mM as filed; unlikely as a test dose

Row | Structure (SMILES) | Percent Effect [%]
1 | Cc1nc(C)n(CC2CCCCN2CC(=O)NCc2ccccn2)n1 (stereo unspecified) | 18.51
2 | CCC(=O)N1CCCCC[C@@H]2[C@@H]1[C@H](c1cccc(F)c1)CN2C | -24.01
3 | O=C(O)[C@@H]1CN(C(=O)CCCc2ccc(F)cc2)C[C@H]1C1CC1 | -11.2
4 | CCn1c(C2CCN(C(=O)c3cc(C4CC4)on3)CC2)nn(C)c1=O | 4.422
5 | Cc1cc(NCc2ccccc2)nc2[nH]nc(N)c12 | 99.95
6 | FC1(F)CCN(Cc2cccnc2)CC12CCN(c1ccccn1)C2.O=C(O)C(F)(F)F.O=C(O)C(F)(F)F.O=C(O)C(F)(F)F (stereo unspecified) | -7.439
7 | COc1ccc(C2CN(c3ncccn3)CCN2C(C)=O)cc1 (stereo unspecified) | -24.16
8 | CC(c1ccc(F)cc1F)N1CCN(CCC(=O)NC(N)=O)CC1 (stereo unspecified) | -2.983
9 | Cc1ccccc1CS(=O)(=O)c1nnc(C(C)NC(=O)OC(C)(C)C)o1 (stereo unspecified) | 104.2
10 | CC[C@H](Nc1nc(C(C)C)nc2c1cnn2C)c1ccccc1 | 70.75
11 | O=C(CN1CCCC1Cn1cncn1)Nc1ccnn1C1CCCC1 (stereo unspecified) | 39.34
12 | O=S(=O)(N1CCCCCC1)N1CCN(Cc2ccc(F)cc2Br)CC1 | 10.21
13 | COc1cccc(CNc2ccc(F)c(Cl)c2)c1O | 58.04
14 | CC(=O)Nc1ccc(Oc2ccc3c(c2)OCO3)nc1 | 12.25
15 | C1CN(Cc2noc(C3CC3)n2)CCN(Cc2nnc(C3CC3)o2)C1 | -22.59
16 | O=S(=O)(NC1CCCCC12OCCO2)c1ccc2c(c1)OCCO2 (stereo unspecified) | 44.93
17 | Cc1cnn(C2CN(Cc3nc(-c4ccccc4C)no3)C2)c1 | -13.18
18 | O=C(Cc1cccs1)NCc1ccnc(C2CCCOC2)n1 (stereo unspecified) | 6.218
19 | Cc1ccc(-c2cc(N)c(=O)n(CC(=O)NC3CCCC3)n2)s1 | -35.82
20 | CNc1cc(CCNC(=O)c2cccnc2)nc(-c2ccncc2)n1 | -1.38
21 | CCn1cc2c(n1)CN(Cc1ccc(F)cc1)CC2COCC1CC1.O=C(O)C(F)(F)F (stereo unspecified) | 11.94
22 | CCOc1ncccc1CNS(=O)(=O)c1ccc2c(c1)CCC2 | 13.09
23 | COc1cc(C(=O)NS(=O)(=O)c2cccc(C#N)c2)ccc1C | 15.37
24 | CCN1c2ccc(-c3cncn3CCCn3ccnc3C)cc2CC1C.Cl (stereo unspecified) | 54.49
25 | COc1ccccc1CNC(=O)CN(C)C(C)c1ccncn1 (stereo unspecified) | 1.408
26 | COCC(=O)N1CCOC(c2cccc(-c3cncnc3)n2)C1 (stereo unspecified) | -11.99

Row | Structure (SMILES) | Percent Effect [%]
27 | O=C(NCCO)Nc1cnc2cc(Cl)ccc2c1O | 103.7
28 | OCCN1CCC(c2csc(Nc3cnccn3)n2)CC1 | -21.31
29 | Cc1ccc(-c2nc(CN3C[C@@H](C)NC[C@@H]3C)c(C)o2)s1 | 12.13
30 | CCN1c2ccc(-c3cncn3CC(=O)NC(C)(C)C)cc2CC1C.Cl (stereo unspecified) | -3.554
31 | COCCNC(=O)c1ccccc1-n1cc(CN)cn1 | -18.17
32 | O=C(NCC1CC1)c1nnc2ccc(Cl)cc2n1 | 99.3
33 | CCn1nccc1CN(C)c1[nH]cnc2nc(C)nc1-2 | 1.62
34 | Cc1cc(C)c(CNC(=O)NCC(O)c2ccccc2F)c(=O)[nH]1 (stereo unspecified) | -14.22
35 | COc1ccc(N2CCN(C(=O)Cn3nc(C)c(Cl)c3C)CC2)cc1 | 54.85
36 | CCS(=O)(=O)N1CCc2ccc(NC(=O)Nc3cccc(C)c3)cc21 | 35.62
37 | CC(C)c1cc(N2CCC(CCC(=O)NC3CC3)CC2)n2nccc2n1 | 19.75
38 | O=C(Nc1c(F)cccc1F)N1CC(c2nc(C3CC3)no2)C1 | 10.47
39 | COc1cc(F)c(S(=O)(=O)Nc2cnc(O)cc2C)cc1OC | 3.766
40 | COc1cccc(-c2noc3c2CN(c2ncnc4c2CCC4)CC3)c1 | 35.28
41 | CCCn1cc(-c2cc(-c3c[nH]cn3)c(C#N)c(N)n2)c(C)n1 | 4.241
42 | CC(C)c1cc(C(=O)N[C@@H]2CC[C@@H](Oc3ccccc3)[C@@H]2O)on1 | 75.51
43 | CC(C)N1CC[C@@](C)(O)[C@H](n2ccc(=O)[nH]c2=O)C1 | -3.084
44 | O=C(c1sccc1-n1cnnn1)N1CCC(Cc2ccccc2)CC1 | 28.81
45 | Cc1cccc(CN2C[C@@H]3OCCN(c4ccnc(N(C)C)n4)[C@@H]3C2)c1.O=C(O)C(F)(F)F | 24.83
46 | O=C(NCC1CC1)Nc1cnc2cc(Cl)ccc2c1O | -6.744
47 | Cc1noc(C)c1S(=O)(=O)NCC(O)c1ccc2c(c1)CCO2 (stereo unspecified) | -26.48
48 | CN1CCN(c2nsc(-c3ccccc3)c2C#N)CC1 | 72.37
49 | CCOc1cccc(COC(=O)c2cc(C)on2)n1 | 56.01
50 | Cc1nc(N2CCCOC(Cn3cccn3)C2)c2sccc2n1 (stereo unspecified) | 26.84
51 | O=C(NCCNc1ncccn1)c1ccc(Br)cc1 | -16.37
